The source of these data is PubChem BioAssay (NCATS).

Assay [1] is described as follows: Viability qHTS for spleen associated tyrosine kinase inhibitor (SYKi) naive MV4-11 cells (AID 1963823). Also: nearly all actives have a fitted effect of over 40% in size. In a few lines: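 Read-out: CellTiter-Glo luminescence. Exposure: 72 hr, 37 C, 5% CO2, 95% humidity. Cells: MV4-11 without SYK inhibitor history, 500/well, qHTS format.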
Assay [2] in a line: Viability qHTS for spleen associated tyrosine kinase inhibitor (SYKi) drug resistant MV4-11 cells (AID 1963824). Also: nearly all actives have a fitted effect of over 35% in size. In a few lines:
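SYK inhibitor-resistant MV4-11 AML cells, 500 per well, added to predispensed compounds and incubated 72 hr at 37 C, 5% CO2. Viability measured by CellTiter-Glo luminescence after 10 min at room temperature.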
(qHTS replaces the single test concentration by a dilution series.)

SMILES strings stand for the structures. Records with an inconclusive call do not appear. Unmarked numbers belong to inactive results. Calls of active or inactive are those of the source. Calls follow the shape of the dose curve; as a rule, active = well fitted cell-killing curve with a large enough effect; inconclusive = small, poorly fitted or top-dose-only effect, or effect the other way; inactive = no such curve, though single readings can be large or run the other way.
Potency is read from the fitted curve at half-maximal effect.

On to `CO[C@@H]1C[C@H](O[C@H]2CC[C@@]3(C)C(CCC4C3CC[C@]3(C)[C@@H](C5=CC(=O)OC5)[C@@H](OC(C)=O)CC43O)C2)O[C@H](C)[C@@H]1O[C@H]1O[C@H](CO[C@@H]2O[C@H](CO)[C@@H](O)[C@H](O)[C@H]2O)[C@@H](O)[C@H](O)[C@H]1O` (some centres not stated), for which the Potency in assay [1] is 0.31 µM (active); in assay [2], 0.155 µM (active).

For the compound `COC1CC(OC2CCC3(C=O)C(CCC4C3CCC3(C)C(C5=CC(=O)OC5)CCC43O)C2)OC(C)C1OC1OC(CO)C(O)C(O)C1O` (configuration not stated), the Potency is 0.0862 µM (active) in assay [1] and 0.0544 µM (active) in assay [2].

As to `C/C=C(\C)C(=O)OC1CC2C(C)(C)OC(=O)CC(OC(C)=O)C2(C)C2CC(OC(=O)C(C)C)C3(C)C(c4ccoc4)CC4OC43C12C` (configuration not stated), the Potency result in assay [1] and in assay [2] was “inactive” each time.

With `CCC1C2CC3C4N(C)c5ccccc5C45CC(C2C5O)N3C1O` (configuration not stated), the Potency result in assay [1] and in assay [2] was “inactive” throughout.

For `CCCCCCC1C(=O)O[C@H](C)[C@H](NC(=O)c2cccc(NC=O)c2O)C(=O)O[C@@H](C)[C@@H]1OC(=O)CC(C)C` (some centres not stated), the Potency was 0.517 µM (active) in assay [1] and 0.291 µM (active) in assay [2].

On to `Cc1ccc2c(c1)[C@H]1CN(C)CC[C@H]1N2C(=O)CSc1nnnn1-c1ccc(Cl)cc1`, for which the Potency entry in assay [1] and in assay [2] was “inactive” in each case.

In the case of `CC[C@H](C)[C@H](NC(=O)[C@H]1CCCCN1C)C(=O)N(COC(=O)CC(C)C)[C@H](C[C@@H](OC(C)=O)c1nc(C(=O)N[C@@H](Cc2ccc(O)cc2)C[C@H](C)C(=O)O)cs1)C(C)C`, the Potency in assay [1] and in assay [2] was 0.0004 µM (active) in each case.

With `CCCN1CCO[C@H]2c3cc(O)ccc3OC[C@@H]21`, the Potency result in assay [1] and in assay [2] was “inactive” throughout.

Turning to `CN(C)[C@@H]1C(=O)C(C(N)=O)=C(O)[C@@]2(O)C(=O)C3=C(O)c4c(O)ccc(Cl)c4[C@@](C)(O)C3C[C@@H]12` (some centres not stated), the Potency entry in assay [1] and in assay [2] was “inactive” each time.

On to `CN1CCc2cc3c(cc2C1C1OC(=O)c2c1ccc1c2OCO1)OCO3` (configuration not stated), for which the Potency result in assay [1] and in assay [2] was “inactive” each time.

Regarding `CC[C@@]1(O)C(=O)OCc2c1cc1n(c2=O)Cc2cc3c(OC)cccc3nc2-1`, the values for the Potency in assay [1] and in assay [2] were 0.0143 µM (active) and 0.0114 µM (active), respectively.

As to `C[C@@H]1C[C@@H](O)[C@]2(O)O[C@@H]3C[C@@]4(C=O)C(CC[C@@H]5C4CC[C@]4(C)[C@@](O)(C6=CC(=O)OC6)CC[C@]54O)C[C@H]3OC2O1` (some centres not stated), the Potency in assay [1] was 0.796 µM (active); in assay [2] it was 0.709 µM (active).

As for `C=C(C)[C@@]12O[C@@H]1[C@@]1(C)C(=CC2=O)CC[C@@H](OC(C)=O)[C@@H]1C`, the Potency in assay [1] and in assay [2] was 2.31 µM (active) each time.

On to `CN1CCCCC1Cn1cc(C(=O)c2cc([N+](=O)[O-])ccc2I)c2ccccc21` (configuration not stated), for which the Potency in assay [1] was 14.6 µM (active); in assay [2] it was 10.3 µM (active).

With `CC[C@H]1/C=C\C=C/C[C@@H](C)[C@H](O)[C@@](C)(O)C(=O)[C@@H](C)[C@H](O)[C@@H](C)C(=O)[C@@H](C)[C@H](O)[C@@H](C)/C=C\C(=O)O[C@@H]2[C@H](C)[C@H](CC1)O[C@]1(CC[C@H](C)[C@H](C[C@@H](C)O)O1)[C@H]2C`, the Potency is 0.0092 µM (active) in assay [1] and 0.0065 µM (active) in assay [2].

As for `O=C(O)c1ccnc2cc(C(OCCN3CCCCC3)c3ccccc3Cl)[nH]c12` (configuration not stated), the Potency result in assay [1] and in assay [2] was “inactive” in each case.

In the case of `COc1ccc(CCNCc2ccc(OC)c3ccccc23)cc1`, the figures for the Potency in assay [1] and in assay [2] were 9.2 µM (active) and 8.2 µM (active), respectively.

Take `CC(=O)O[C@@H]1[C@@H](O)[C@H]2O[C@@H]3C=C(C)[C@@H](O)C[C@]3(CO)[C@]1(C)[C@]21CO1`: the Potency in assay [1] and in assay [2] was 0.321 µM (active) throughout.

In the case of `CC[C@H](C)[C@@H]([C@@H](CC(=O)N1CCC[C@H]1[C@H](OC)[C@@H](C)C(=O)N[C@@H](Cc1ccccc1)c1nccs1)OC)N(C)C(=O)[C@@H](NC(=O)C(C)(C)N)C(C)C`, the Potency entry in assay [1] and in assay [2] was “inactive” throughout.

Turning to `C[C@]12CC[C@@H](O)C[C@@H]1CC[C@@H]1[C@@H]2CC[C@]2(C)C(=O)[C@@H](Br)C[C@@H]12`, the Potency in assay [1] was 16.4 µM (active); in assay [2] it was 11.6 µM (active).

For `COC(=O)C1(C)CCC(O)C2(C)c3c(O)cc(C(C)C)cc3C(O)C(OC(C)=O)C12` (configuration not stated), the Potency entry in assay [1] and in assay [2] was “inactive” each time.

On to `Nc1ccn(C[C@@H](CO)OCP(=O)(O)O)c(=O)n1`, for which the viability (% of control) in assay [1] was 57.6% [at 9.25 µM]. Further, the viability, % of control in assay [2] is 69.1% [at 9.25 µM].

With `C[C@]12CC[C@H]3[C@@H]([C@H](O)CC4=CC(=O)CC[C@@]43C)[C@@H]1CC[C@@H]2O`, the Potency result in assay [1] and in assay [2] was “inactive” each time.

In the case of `C/C=C(\C)C(=O)O[C@H]1CC2C(=C1C)[C@H]1OC(=O)[C@](C)(O)[C@]1(O)[C@H](OC(=O)CCC)C[C@@]2(C)OC(C)=O` (some centres not stated), the Potency was 1.78 µM (active) in assay [1] and 0.563 µM (active) in assay [2].

`COC(=O)N1CCN(C(=O)Cc2ccc(Cl)c(Cl)c2)[C@@H](CN2CCCC2)C1`: the Potency result in assay [1] and in assay [2] was “inactive” in each case.

As for `CC(C)(C)[C@]1(O)C[C@@H]2OC(=O)C[C@@]23C(=O)O[C@@H]2OC(=O)[C@@H](O)[C@]213`, the Potency entry in assay [1] and in assay [2] was “inactive” in each case.
